Drawing on PubChem BioAssay (Tox21), this text covers outcome and Potency for 16 compounds.

“And” between values parts separate entries of the source, which are not always exact repeats. Equal values may be shown once. Inconclusive results are not listed. The source made the active and inactive calls. Unless noted, calls come from the whole dose curve; as a rule, active = well fitted curve in the direction sought with a large enough effect in the repeat runs; inconclusive = weak or mixed curves; inactive = no such curve, though single readings can be large; an effect the other way counts as inactive or inconclusive.

The nature of test [1]: qHTS assay to identify small molecule antagonists of the glucocorticoid receptor (GR) signaling pathway - cell viability counter screen (AID 720693). Note: nearly all actives have a fitted effect of over 55% in size. Background: qHTS replaces the single test concentration by a dilution series.
A short description of test [2]: qHTS assay for identifying genotoxic compounds that show differential cytotoxicity against isogenic chicken DT40 cell lines with known DNA damage response pathways - wild type cell line (AID 743012). Note: nearly all actives have a fitted effect of over 60% in size. A digest of the protocol: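 First, wild type DT40 cells were plated at 300 per well and equilibrated about 0.5 h at 37 C/5% CO2. Next, compounds in DMSO were added and exposure lasted 40 h. Finally, CellTiter-Glo was added for 30 min at room temperature and luminescence recorded.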

Test [3] is described as follows: qHTS assay for identifying genotoxic compounds that show differential cytotoxicity against isogenic chicken DT40 cell lines with known DNA damage response pathways - Rev3 mutant cell line (AID 743014). Note: nearly all actives have a fitted effect of over 55% in size.
Test [4] can be described thus: qHTS assay for identifying genotoxic compounds that show differential cytotoxicity against isogenic chicken DT40 cell lines with known DNA damage response pathways - Rad54/Ku70 mutant cell line (AID 743015). Note: nearly all actives have a fitted effect of over 60% in size.
A short description of test [5]: qHTS assay to identify small molecule antagonists of the androgen receptor (AR) signaling pathway - cell viability counter screen (AID 743033; note: nearly all actives have a fitted effect of over 45% in size).
For test [6], the target named is Androgen receptor (Homo sapiens) (UniProt P10275). The test can be described thus: qHTS assay to identify small molecule antagonists of the androgen receptor (AR) signaling pathway (AID 743035; active = well fitted inhibition curve with a large enough effect in the signal ratio in the repeat runs, not every such curve was filed as active; the % refers to the signal ratio). A digest of the protocol: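 Beta-lactamase FRET read (2 h RT incubation with LiveBLAzer B/G) following 16 h of compound plus R1881 treatment of AR-UAS-bla HEK293 cells, which had been pre-incubated 4 h at 37C.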
Sequence of Androgen receptor (Homo sapiens) (P10275 whole entry, looked up): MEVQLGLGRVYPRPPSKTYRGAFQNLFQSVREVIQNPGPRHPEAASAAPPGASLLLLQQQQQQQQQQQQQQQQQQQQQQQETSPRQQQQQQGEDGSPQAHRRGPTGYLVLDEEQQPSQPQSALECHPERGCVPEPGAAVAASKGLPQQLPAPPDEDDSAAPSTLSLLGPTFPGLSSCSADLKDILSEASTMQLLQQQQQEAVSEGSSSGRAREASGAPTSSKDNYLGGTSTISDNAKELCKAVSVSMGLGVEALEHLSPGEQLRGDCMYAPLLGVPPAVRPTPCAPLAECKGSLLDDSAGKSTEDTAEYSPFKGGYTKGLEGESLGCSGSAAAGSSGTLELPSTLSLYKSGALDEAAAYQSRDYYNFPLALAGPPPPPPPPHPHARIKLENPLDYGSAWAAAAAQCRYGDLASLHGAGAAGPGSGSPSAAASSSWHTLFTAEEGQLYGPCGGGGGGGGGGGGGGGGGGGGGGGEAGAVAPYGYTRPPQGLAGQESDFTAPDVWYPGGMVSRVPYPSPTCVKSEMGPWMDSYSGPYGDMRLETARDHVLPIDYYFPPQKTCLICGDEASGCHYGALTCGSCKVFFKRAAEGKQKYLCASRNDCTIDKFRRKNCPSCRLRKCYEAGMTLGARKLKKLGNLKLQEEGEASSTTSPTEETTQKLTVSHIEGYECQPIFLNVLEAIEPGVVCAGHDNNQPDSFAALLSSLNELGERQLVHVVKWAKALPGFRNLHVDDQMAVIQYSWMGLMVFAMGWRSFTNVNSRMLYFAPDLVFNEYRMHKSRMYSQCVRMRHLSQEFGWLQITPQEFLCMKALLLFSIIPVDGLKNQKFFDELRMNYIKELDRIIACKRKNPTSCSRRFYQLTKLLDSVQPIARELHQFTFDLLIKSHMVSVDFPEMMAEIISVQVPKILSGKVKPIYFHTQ

Test [7] has the same target. Put plainly: qHTS assay to identify small molecule agonists of the androgen receptor (AR) signaling pathway (AID 743036; active = well fitted activation curve with a large enough effect in the signal ratio in the repeat runs, with a control signal flat, not every such curve was filed as active; the % refers to the signal ratio). In short, it runs like this: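 Screening used 2,000 AR-bla HEK293 cells per well, treated 16 h at 37C with test compounds in DMSO alongside positive and DMSO-only controls; beta-lactamase activity was then read by LiveBLAzer B/G FRET fluorescence after 2 h at room temperature.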

For test [8] the target is unchanged. The test can be described thus: qHTS assay to identify small molecule agonists of the androgen receptor (AR) signaling pathway using the MDA cell line (AID 743040; note: nearly all actives have a fitted effect of over 20% in size). In short, it runs like this:
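Luminescence from ONE-Glo, read after 30 min at room temperature, reflects MMTV-driven luciferase in MDA-kb2 cells (AR- and GR-responsive). Treatment lasted 16 h at 37C, 0% CO2.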

The nature of test [9]: qHTS assay to identify small molecule antagonists of the androgen receptor (AR) signaling pathway using the MDA cell line - cell viability counter screen (AID 743041; note: nearly all actives have a fitted effect of over 45% in size). In short, it runs like this:
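Viability counter screen run alongside the AR antagonist reporter: cells seeded 5 h before compound, R1881 added, 16 h incubation at 37C without CO2, fluorescent CellTiter-Fluor signal quantified.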

A short description of test [10]: qHTS assay to identify small molecule antagonists of the thyroid receptor (TR) signaling pathway - cell viability counter screen (AID 743064). Note: nearly all actives have a fitted effect of over 50% in size. A digest of the protocol:
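Viability of T3-stimulated (1 nM final) GH3.TRE-Luc cells is measured by CellTiter-Fluor fluorescence after 23.5 h compound exposure at 37 °C plus 30 min reagent incubation.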

Test [11] in a line: qHTS assay to identify small molecule antagonists of the thyroid receptor (TR) signaling pathway (AID 743065). Note: series mostly up to about 70 µM; nearly all actives have a fitted effect of over 55% in size. In short, it runs like this: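 GH3.TRE-Luc rat pituitary cells carrying two TR response elements driving luciferase were plated for 4 h, given compound plus 1 nM T3 (final), and incubated 23.5 h at 37 C. ONE-Glo luminescence measured reporter inhibition; CellTiter-Fluor fluorescence tracked cytotoxicity.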

The subject of test [12] is thyroid hormone receptor (rat, GH3 cells). The test can be described thus: qHTS assay to identify small molecule agonists of the thyroid receptor (TR) signaling pathway (AID 743066; calls by dose curve).
Test [13] concerns the target Estrogen receptor (Homo sapiens) (UniProt P03372). The test can be described thus: qHTS assay to identify small molecule antagonists of the estrogen receptor alpha (ER-alpha) signaling pathway (AID 743069; active = well fitted curve in the direction sought with a large enough effect in the signal ratio in the repeat runs, not every such curve was filed as active; the % refers to the signal ratio). In short, it runs like this:
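Estradiol-stimulated ER-alpha-UAS-bla HEK293 cells, 18 hr compound exposure at 37C. LiveBLAzer B/G substrate, 2 hr RT, fluorescence read.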

Test [14] can be described thus: qHTS assay to identify small molecule antagonists of the estrogen receptor alpha (ER-alpha) signaling pathway - cell viability counter screen (AID 743074; calls by dose curve;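 note: HEK293 cells carrying ER-alpha-UAS-bla reporter stimulated with 17beta-estradiol; nearly all actives have a fitted effect of over 45% in size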).
Test [15] has as its target Estrogen receptor (Homo sapiens) (UniProt P03372). Put plainly: qHTS assay to identify small molecule agonists of the estrogen receptor alpha (ER-alpha) signaling pathway (AID 743075; calls by dose curve;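 note: HEK293 GripTite cells with ER-alpha and UAS-driven beta-lactamase reporter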).
Test [16] shares this target. Put plainly: qHTS assay to identify small molecule agonists of the estrogen receptor alpha (ER-alpha) signaling pathway using the BG1 cell line (AID 743079). Note: nearly all actives have a fitted effect of over 20% in size. Note: potency is the fitted concentration of half-maximal effect.
Test [17] is described as follows: qHTS assay to identify small molecule antagonists of the estrogen receptor alpha (ER-alpha) signaling pathway using the BG1 cell line - cell viability counter screen (AID 743081).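 Note: compound given together with 17beta-estradiol as the ER stimulus; series mostly up to about 70 µM; nearly all actives have a fitted effect of over 45% in size.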
The target in test [18] is Aromatase (Homo sapiens) (UniProt P11511). The test can be described thus: qHTS assay to identify aromatase inhibitors (AID 743083). Note: series mostly up to about 70 µM; nearly all actives have a fitted effect of over 55% in size.
Sequence of Aromatase (Homo sapiens) (P11511 whole entry, looked up): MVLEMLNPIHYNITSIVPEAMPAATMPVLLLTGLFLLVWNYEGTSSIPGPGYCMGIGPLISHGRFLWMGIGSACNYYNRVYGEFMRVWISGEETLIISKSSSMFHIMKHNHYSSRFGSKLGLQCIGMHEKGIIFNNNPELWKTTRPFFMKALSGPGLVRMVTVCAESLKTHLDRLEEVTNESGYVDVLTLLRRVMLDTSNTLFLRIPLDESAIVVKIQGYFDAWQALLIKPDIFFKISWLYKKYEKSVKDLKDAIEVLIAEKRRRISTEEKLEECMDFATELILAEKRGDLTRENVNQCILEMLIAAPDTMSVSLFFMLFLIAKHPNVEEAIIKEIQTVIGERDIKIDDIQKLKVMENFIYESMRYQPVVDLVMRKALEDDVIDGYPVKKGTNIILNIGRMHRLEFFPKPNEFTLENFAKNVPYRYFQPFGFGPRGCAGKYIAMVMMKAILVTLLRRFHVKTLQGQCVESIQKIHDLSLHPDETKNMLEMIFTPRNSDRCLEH
Test [19] is described as follows: qHTS assay to identify aromatase inhibitors - cell viability counter screen (AID 743084).
Test [20] is described as follows: qHTS assay to identify small molecule antagonists of the estrogen receptor alpha (ER-alpha) signaling pathway using the BG1 cell line (AID 743080; calls by dose curve;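 note: BG1 cells stimulated with 17beta-estradiol alongside compound; series mostly up to about 70 µM; nearly all actives have a fitted effect of over 25% in size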). In short, it runs like this:
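After 5 days in phenol-red-free 10% charcoal-stripped FBS medium, BG1-Luc-4E2 cells were seeded, left 24 h at 37 C, co-treated with compounds and 17beta-estradiol for 21.5 h, then assayed for viability and luciferase.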

Sequence of Estrogen receptor (Homo sapiens) (P03372 whole entry, looked up): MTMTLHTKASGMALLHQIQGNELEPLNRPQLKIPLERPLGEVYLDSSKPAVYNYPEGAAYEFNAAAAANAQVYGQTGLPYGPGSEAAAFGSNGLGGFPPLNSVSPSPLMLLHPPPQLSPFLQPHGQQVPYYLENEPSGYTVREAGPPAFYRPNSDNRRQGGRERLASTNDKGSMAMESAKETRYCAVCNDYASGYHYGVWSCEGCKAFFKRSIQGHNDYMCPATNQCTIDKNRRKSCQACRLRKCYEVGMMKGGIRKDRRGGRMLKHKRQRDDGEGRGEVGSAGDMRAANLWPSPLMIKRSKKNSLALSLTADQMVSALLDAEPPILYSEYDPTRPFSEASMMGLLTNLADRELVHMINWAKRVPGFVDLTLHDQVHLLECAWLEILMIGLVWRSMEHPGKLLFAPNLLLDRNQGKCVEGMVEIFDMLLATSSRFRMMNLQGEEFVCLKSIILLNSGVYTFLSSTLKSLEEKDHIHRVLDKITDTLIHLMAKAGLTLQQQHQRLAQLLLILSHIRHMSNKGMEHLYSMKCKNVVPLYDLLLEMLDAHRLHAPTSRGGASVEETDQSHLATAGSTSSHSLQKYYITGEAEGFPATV

As for `O=S(=O)(O)c1cc(O)c(O)c(S(=O)(=O)O)c1`, the compound was called inactive in [1], in test [5], in test [7], in test [12], in test [17] and in test [18]. Further, the Potency result in [2], in test [3], in test [4], in test [6], in test [8] and in test [9] was “inactive” throughout. In addition, the Potency result in test [10], in test [11], in [13], in test [14], in test [15] and in test [16] was “inactive” throughout. Further, the Potency result in test [19] is “inactive”.

With `Nc1c2c(nc3c1CCC3)CCCC2`, the outcome in test [1], in [5], in test [12], in test [17] and in test [18] was inactive. For the same compound, the Potency result in test [2], in test [3], in [4], in test [8], in test [9] and in test [13] was “inactive” throughout. For the same compound, the Potency entry in test [14], in test [15], in test [16] and in test [19] was “inactive” throughout.

In the case of `COCCOC[C@H](CC1(C(=O)NC2CCC(C(=O)O)CC2)CCCC1)C(=O)Oc1ccc2c(c1)CCC2` (some centres not stated), the outcome in [1], in test [5], in [7], in test [12], in test [17] and in [18] was inactive. In addition, the Potency result in test [2], in test [3], in test [4], in test [6], in test [8] and in test [9] was “inactive” each time. Besides, the Potency result in test [11], in test [13], in test [14], in test [15] and in [16] was “inactive” in each case.

For the compound `CC(C)C1CCC(O)CC1` (configuration not stated), the compound was called inactive in [1], in test [5], in test [7], in [12], in test [17] and in test [18]. Besides, the Potency result in [2], in [3], in test [4], in test [6], in [8] and in test [9] was “inactive” throughout. For the same compound, the Potency entry in test [10], in [11], in test [14] and in test [19] was “inactive” in each case.

On to `NS(=O)(=O)Cc1noc2ccccc12`, for which the result in test [1], in [5], in test [7], in [12], in test [17] and in test [18] was inactive. Moreover, the Potency entry in [2], in [3], in [4], in test [6], in [8] and in test [9] was “inactive” throughout. In addition, the Potency entry in test [10], in test [11], in test [14] and in test [19] was “inactive” in each case.

Consider `CCCCOCCOC(=O)COc1cc(Cl)c(Cl)cc1Cl`, for which the compound was classed as inactive in test [1], in test [5], in [7], in [12], in test [17] and in test [18]. Moreover, the Potency entry in [2], in test [3], in test [4], in [6], in test [8] and in [9] was “inactive” throughout. Also, the Potency entry in [10], in [11], in test [13], in test [14], in test [15] and in test [16] was “inactive” throughout. The Potency result in test [19] is “inactive”.

With `CN(C)C(=O)Oc1cccc([N+](C)(C)C)c1`, the result in test [1], in [5], in test [12], in test [17] and in [18] was inactive. Further, the Potency entry in [2], in test [3], in test [4], in test [9], in test [10] and in test [11] was “inactive” in each case. Also, the Potency result in [13], in test [14], in [15], in test [16], in test [20] and in [19] was “inactive” throughout.

In the case of `CC1=CC(=O)[C@H]2C[C@@H]1C2(C)C`, the compound was called inactive in test [1], in [5], in test [12], in test [17] and in test [18]. Moreover, the Potency result in [2], in test [3], in test [4], in test [9], in [10] and in [11] was “inactive” throughout. For the same compound, the Potency result in [13], in test [14], in test [15], in test [16], in test [20] and in test [19] was “inactive” in each case.

`CC1(C)OC[C@@H](COC(=O)CCc2ccc(OC[C@@H](O)CNCCNC(=O)N3CCOCC3)cc2)O1`: the compound was classed as inactive in [1], in [5], in test [7], in [12], in test [17] and in test [18]. Besides, the Potency entry in [2], in test [3], in [4], in test [6], in [8] and in [9] was “inactive” throughout. In addition, the Potency result in test [10], in test [11], in [13], in test [14], in test [15] and in [16] was “inactive” in each case. Moreover, the Potency entry in test [20] and in [19] was “inactive” in each case.

As to `CC1CCC(CO)CC1` (configuration not stated), the compound was classed as inactive in [1], in test [5], in [12], in test [17] and in test [18]. Also, the Potency entry in [2], in test [3], in test [4], in test [6], in test [8] and in test [9] was “inactive” in each case. In addition, the Potency result in [10], in test [11], in test [14], in [15], in test [16] and in test [19] was “inactive” each time.

Take `CCCCCCCCCCOc1cc2c(=O)c(C(=O)OCC)c[nH]c2cc1OCC`: the compound was classed as inactive in [1], in [5], in test [12], in test [17] and in test [18]. For the same compound, the Potency entry in [2], in [3], in [4], in test [9], in test [10] and in test [11] was “inactive” throughout. For the same compound, the Potency entry in test [13], in [14], in test [15], in test [16], in test [20] and in [19] was “inactive” in each case.

As for `CN1CC(=O)N/C1=N/C(=O)Nc1cccc(Cl)c1`, the call in test [1], in [5], in test [12], in test [17] and in test [18] was inactive. For the same compound, the Potency entry in [2], in test [3], in test [4], in test [9], in test [10] and in test [11] was “inactive” each time. Besides, the Potency result in test [13], in test [14], in test [15] and in test [19] was “inactive” throughout. For the same compound, the Potency in [16] is 29.8 µM (active) and 5.31 µM (active).

For `O=C(O)CNC(=O)c1ccc(CO)o1`, the compound was classed as inactive in test [1], in [5], in test [12], in [17] and in test [18]. For the same compound, the Potency entry in test [2], in test [3], in [4], in test [9], in [10] and in [11] was “inactive” in each case. In addition, the Potency result in test [13], in test [14], in test [15], in test [16] and in test [19] was “inactive” in each case.

On to `CCCCCC(C)N` (configuration not stated), for which the outcome in [1], in test [5], in test [12], in [17] and in [18] was inactive. Further, the Potency result in [2], in [3], in test [4], in [6], in test [8] and in test [9] was “inactive” throughout. The Potency result in test [10], in test [11], in [14], in test [20] and in test [19] was “inactive” throughout.

For the compound `CCN[C@H]1C[C@H](C)S(=O)(=O)c2sc(S(N)(=O)=O)cc21`, the compound was called inactive in test [1], in test [5], in [12], in [17] and in [18]. Further, the Potency entry in test [2], in [3], in [4], in test [9], in test [10] and in test [11] was “inactive” in each case. Besides, the Potency result in test [13], in test [14], in [15], in [16], in [20] and in [19] was “inactive” each time.

`CC(C)(CCC(=O)O)C(=O)O`: the result in [1], in test [5], in [12], in test [17] and in [18] was inactive. Besides, the Potency result in [2], in [3], in test [4], in test [9], in test [10] and in [11] was “inactive” in each case. The Potency result in test [13], in test [14], in [15], in test [16], in test [20] and in test [19] was “inactive” throughout.
